Laboratory results reported in PubChem BioAssay AID1159580 (chemical genetic matrix, 2015).
Among all 5,500 compounds or so, about 2,000 (36%) were called active. Inconclusive results (about 18%) are left out. Cut-off read from the data, not from the text of the source: active = normalized growth mostly below about 0.91 (no sharp cut-off); inconclusive = no clear call, values can overlap the other calls; inactive = mostly above about 0.92. This is one part of the list.

Experiment: chemical genetic growth profiling, strain panel (AID 1159580);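 note: tested at 20 µM; growth read once vehicle control cultures reached saturation at 30 °C; 1 = growth at the plate median or of vehicle wells; lower values mean less growth of the strain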
Settings: growth OD

Measured: normalized growth

CC(C)NC[C@H](O)COc1cccc2ccccc12
inactive: S. cerevisiae deletion strains, locus YJR066W, strain TOR1, stronger effect = lower value 0.996 | S. cerevisiae deletion strains, locus YKL009W, strain mrt4, stronger effect = lower value 1.03 | S. cerevisiae deletion strains, locus YKL068W, stronger effect = lower value 1.01 | S. cerevisiae deletion strains, locus YKL085W, strain MDH1 (second series), stronger effect = lower value 0.999 | S. cerevisiae deletion strains, locus YKL085W, strain MDH1, stronger effect = lower value 0.999 | S. cerevisiae deletion strains, locus YKL160W, strain elf1, stronger effect = lower value 0.992 | S. cerevisiae deletion strains, locus YKR001C, strain vps1, stronger effect = lower value 1.04 | S. cerevisiae deletion strains, locus YKR026C, strain gcn3, stronger effect = lower value 0.978 | S. cerevisiae deletion strains, locus YKR091W, strain srl3, stronger effect = lower value 0.99 | S. cerevisiae deletion strains, locus YLL001W, strain dnm1, stronger effect = lower value 0.98 | S. cerevisiae deletion strains, locus YLL026W, stronger effect = lower value 0.98 | S. cerevisiae deletion strains, locus YLL041C, strain sdh2, stronger effect = lower value 0.997 | S. cerevisiae deletion strains, locus YLR027C, strain aat2, stronger effect = lower value 0.987 | S. cerevisiae deletion strains, locus YLR039C, strain RIC1, stronger effect = lower value 1.05 | S. cerevisiae deletion strains, locus YLR058C, strain SHM2, stronger effect = lower value 1.01 | S. cerevisiae deletion strains, locus YLR102C, strain apc9, stronger effect = lower value 1.02 | S. cerevisiae deletion strains, locus YLR113W, strain HOG1, stronger effect = lower value 1 | S. cerevisiae deletion strains, locus YLR221C, strain rsa3, stronger effect = lower value 0.991 | S. cerevisiae deletion strains, locus YLR258W, strain gsy2, stronger effect = lower value 0.985 | S. cerevisiae deletion strains, locus YLR262C, strain YPT6 (second series), stronger effect = lower value 0.974 | S. cerevisiae deletion strains, locus YLR262C, strain YPT6, stronger effect = lower value 1.02 | S. cerevisiae deletion strains, locus YLR268W, strain sec22, stronger effect = lower value 1.01 | S. cerevisiae deletion strains, locus YLR320W, strain mms22, stronger effect = lower value 0.973 | S. cerevisiae deletion strains, locus YLR330W, strain CHS5, stronger effect = lower value 1.01 | S. cerevisiae deletion strains, locus YLR342W, strain FKS1 (second series), stronger effect = lower value 0.963 | S. cerevisiae deletion strains, locus YLR342W, strain FKS1, stronger effect = lower value 0.986 | S. cerevisiae deletion strains, locus YLR357W, strain rsc2, stronger effect = lower value 0.978 | S. cerevisiae deletion strains, locus YLR370C, strain arc18, stronger effect = lower value 0.999 | S. cerevisiae deletion strains, locus YLR371W, strain rom2, stronger effect = lower value 1.03 | S. cerevisiae deletion strains, locus YLR384C, strain iki3, stronger effect = lower value 0.963 | S. cerevisiae deletion strains, locus YLR418C, strain cdc73, stronger effect = lower value 1.02 | S. cerevisiae deletion strains, locus YML016C, strain PPZ1, stronger effect = lower value 1 | S. cerevisiae deletion strains, locus YML032C, strain rad52, stronger effect = lower value 0.997 | S. cerevisiae deletion strains, locus YML120C, strain ndi1, stronger effect = lower value 1 | S. cerevisiae deletion strains, locus YML124C, strain tub3, stronger effect = lower value 1.02 | S. cerevisiae deletion strains, locus YMR058W, strain fet3, stronger effect = lower value 0.995 | S. cerevisiae deletion strains, locus YMR078C, strain ctf18, stronger effect = lower value 1.03 | S. cerevisiae deletion strains, locus YMR125W, strain sto1, stronger effect = lower value 0.966 | S. cerevisiae deletion strains, locus YMR129W, stronger effect = lower value 0.988 | S. cerevisiae deletion strains, locus YMR205C, strain PFK2, stronger effect = lower value 0.971 | S. cerevisiae deletion strains, locus YMR223W, strain ubp8, stronger effect = lower value 1.06 | S. cerevisiae deletion strains, locus YMR231W, strain pep5, stronger effect = lower value 0.988 | S. cerevisiae deletion strains, locus YMR263W, strain SAP30, stronger effect = lower value 1.01 | S. cerevisiae deletion strains, locus YMR307W, strain GAS1, stronger effect = lower value 1.06 | S. cerevisiae deletion strains, locus YNL067W, strain RPL9B, stronger effect = lower value 1.03 | S. cerevisiae deletion strains, locus YNL071W, strain lat1, stronger effect = lower value 0.997 | S. cerevisiae deletion strains, locus YNL183C, strain NPR1, stronger effect = lower value 0.995 | S. cerevisiae deletion strains, locus YNL209W, strain ssb2, stronger effect = lower value 0.987 | S. cerevisiae deletion strains, locus YNL233W, strain BNI4, stronger effect = lower value 1.02 | S. cerevisiae deletion strains, locus YNL248C, strain rpa49, stronger effect = lower value 0.989 | S. cerevisiae deletion strains, locus YNL250W, strain rad50, stronger effect = lower value 1.04 | S. cerevisiae deletion strains, locus YNL271C, strain bni1, stronger effect = lower value 1.02 | S. cerevisiae deletion strains, locus YNL298W, strain CLA4, stronger effect = lower value 1.01 | S. cerevisiae deletion strains, locus YNL307C, strain MCK1, stronger effect = lower value 1.02 | S. cerevisiae deletion strains, locus YNL322C, strain KRE1 (second series), stronger effect = lower value 0.977 | S. cerevisiae deletion strains, locus YNL322C, strain KRE1, stronger effect = lower value 1.01 | S. cerevisiae deletion strains, locus YNR049C, strain mso1, stronger effect = lower value 0.989 | S. cerevisiae deletion strains, locus YNR052C, strain pop2, stronger effect = lower value 1.01 | S. cerevisiae deletion strains, locus YOL012C, strain htz1 0.826 | S. cerevisiae deletion strains, locus YOL147C, strain pex11, stronger effect = lower value 1.02 | S. cerevisiae deletion strains, locus YOR001W, strain rrp6, stronger effect = lower value 0.994 | S. cerevisiae deletion strains, locus YOR061W, strain CKA2, stronger effect = lower value 1 | S. cerevisiae deletion strains, locus YOR069W, strain VPS5, stronger effect = lower value 1.01 | S. cerevisiae deletion strains, locus YOR070C, strain gyp1, stronger effect = lower value 0.998 | S. cerevisiae deletion strains, locus YOR080W, strain dia2, stronger effect = lower value 0.977 | S. cerevisiae deletion strains, locus YOR083W, strain WHI5, stronger effect = lower value 1.01 | S. cerevisiae deletion strains, locus YOR106W, strain vam3, stronger effect = lower value 0.997 | S. cerevisiae deletion strains, locus YOR136W, strain idh2, stronger effect = lower value 1.03 | S. cerevisiae deletion strains, locus YOR144C, strain elg1, stronger effect = lower value 1.02 | S. cerevisiae deletion strains, locus YOR184W, strain ser1, stronger effect = lower value 1.03 | S. cerevisiae deletion strains, locus YOR231W, strain MKK1, stronger effect = lower value 1.02 | S. cerevisiae deletion strains, locus YOR265W, strain rbl2, stronger effect = lower value 0.988 | S. cerevisiae deletion strains, locus YOR270C, strain vph1, stronger effect = lower value 1.03 | S. cerevisiae deletion strains, locus YOR290C, strain snf2, stronger effect = lower value 0.988 | S. cerevisiae deletion strains, locus YOR316C, strain cot1, stronger effect = lower value 1.03 | S. cerevisiae deletion strains, locus YPL051W, strain arl3, stronger effect = lower value 0.993 | S. cerevisiae deletion strains, locus YPL055C, strain LGE1, stronger effect = lower value 1.02 | S. cerevisiae deletion strains, locus YPL078C, strain atp4, stronger effect = lower value 1.01 | S. cerevisiae deletion strains, locus YPL106C, strain sse1, stronger effect = lower value 0.98 | S. cerevisiae deletion strains, locus YPL240C, strain hsp82, stronger effect = lower value 0.999 | S. cerevisiae deletion strains, locus YPL241C, strain CIN2, stronger effect = lower value 1.01 | S. cerevisiae deletion strains, locus YPL256C, strain CLN2, stronger effect = lower value 1.07 | S. cerevisiae deletion strains, locus YPR119W, strain clb2, stronger effect = lower value 1.03 | S. cerevisiae deletion strains, locus YPR141C, strain kar3, stronger effect = lower value 1.02 | S. cerevisiae deletion strains, locus YPR163C, strain tif3, stronger effect = lower value 1.02 | S. cerevisiae deletion strains, locus YPR167C, strain met16, stronger effect = lower value 1.03 | S. cerevisiae deletion strains, strain wtn01, stronger effect = lower value 1.01 | S. cerevisiae strains, strain wild type, stronger effect = lower value 1.01
